Compound activity from PubChem BioAssay.
BAZ2B block = blocks human BAZ2B. Potency, µM (series often up to 114 µM), hits mostly inhibitors. AlphaScreen BAZ2B-H3K14Ac peptide displacement. actives 4.4% (n = 360,000). Q9UIF8; also: nearly all actives have a fitted effect of over 60% in size
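BAZ2B (50 nM) with biotin-H3(5-23)K14Ac peptide (50 nM) in PBS pH 7.4, 0.01% Tween-20, preformed 30 min, then compound 30 min at room temperature; top concentration 110uM. AlphaScreen streptavidin donor/nickel chelate acceptor beads (10 ug/mL final), 20 min dark, signal read.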
GLS inh = inhibitors of human glutaminase (GLS). O94925. GLS enzymatic activity, qHTS titration. Potency, µM (series often up to 45.5 µM), usual class: inhibitors. actives 0.21% (n = 410,000). AID 624170
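hKGA in 45 mM KH2PO4 (pH 8.2), 0.02% Tween-20 with compound, then 1mM L-Glutamine (stock as added) plus glutamate oxidase/HRP/Amplex red coupling mix. Fluorescence read initially and after 30 min at RT; signal change reflects glutamate formation.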
JMJD2A Tudor inh = inhibitors of human JMJD2A Tudor domain. actives 4.4% (n = 390,000). Potency, µM (doses to about 114 µM), hits mostly inhibitors. AID 504339. O75164. AlphaScreen JMJD2A-Tudor / H3K4me3 peptide binding; also: nearly all actives have a fitted effect of over 50% in size
HP1b binding inh = blocks HP1-beta chromodomain binding to methylated histone tails | P83916 | actives 0.56% (n = 390,000) | Potency, µM (doses to about 114 µM), usual class: inhibitors | AlphaScreen HP1-beta / biotin-H3K9me3 peptide binding; also: nearly all actives have a fitted effect of over 70% in size
Target sequence (P83916 whole entry, looked up): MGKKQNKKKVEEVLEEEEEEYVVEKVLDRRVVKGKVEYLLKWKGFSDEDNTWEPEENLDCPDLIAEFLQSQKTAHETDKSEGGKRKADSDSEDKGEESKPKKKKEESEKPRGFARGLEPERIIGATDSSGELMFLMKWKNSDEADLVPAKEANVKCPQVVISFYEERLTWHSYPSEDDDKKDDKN
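HP1-beta protein (50 nM final) preincubated 30 min at room temperature with biotinylated H3(1-18)K9me3 peptide (50 nM) in PBS pH 7.4, 0.01% Tween-20, then compound added for 30 min. AlphaScreen streptavidin donor/nickel chelate acceptor beads (10 ug/mL final), 30 min dark, luminescence read.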
G9a inh = G9a (human) methyltransferase inhibition; Q96KQ7; G9a H3K9 monomethylation, AlphaScreen, 2 h; Potency, µM (doses to about 102 µM), actives largely listed as inhibitors; actives 8.8% (n = 350,000); AID 504332; also: nearly all actives have a fitted effect of over 75% in size
Target sequence (Q96KQ7 913-1193 limits assumed): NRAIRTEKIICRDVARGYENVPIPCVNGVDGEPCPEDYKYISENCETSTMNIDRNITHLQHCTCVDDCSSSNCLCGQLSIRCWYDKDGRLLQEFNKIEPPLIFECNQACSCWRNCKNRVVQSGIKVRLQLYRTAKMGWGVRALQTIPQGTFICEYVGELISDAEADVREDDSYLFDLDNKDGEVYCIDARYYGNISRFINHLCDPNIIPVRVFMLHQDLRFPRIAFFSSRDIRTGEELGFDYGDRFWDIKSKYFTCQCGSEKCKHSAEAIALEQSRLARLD
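G9a (20 nM) was preincubated 15 min with compound, then reacted 2 h at room temperature with 500 nM biotin-H3K9 peptide and 20 µM SAM. Monomethyl-H3K9 detected by AlphaScreen using anti-H3K9me1 antibody.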
Large screens that a line does not name were inactive. A selection: hits, their analogues and other compounds. The true share with any hit is near 10%. Calls follow the shape of the dose curve; as a rule, active = well fitted curve in the direction sought with a large enough effect; inconclusive = small, poorly fitted or top-dose-only effect, or another doubt; inactive = no such curve, though single readings can be large; an effect the other way counts as inactive or inconclusive.

CCn1c(=O)cc(SCC(=O)NCc2ccccc2OC)c2ccccc21	none
Cc1nc(-n2[nH]c3c(c2=O)CCCC3)[nH]c(=O)c1Cc1ccccc1	BAZ2B block inconclusive, JMJD2A Tudor inh inconclusive
CCCCN1CC(COCc2ccccc2)Oc2ccccc2S1(=O)=O (centres undefined)	none (no result: BAZ2B block, G9a inh)
COc1cc(/C=N/n2c(-c3ccccc3)n[nH]c2=S)cc(OC)c1O	GLS inh 4.5µM, JMJD2A Tudor inh 3.2µM, G9a inh 0.71µM
COc1ccc(CCNC(=O)CC2Oc3ccc(Cl)cc3NC2=O)cc1OC (centres undefined)	G9a inh 79µM
COC(=O)CCC(C)C1CCC2C3C(OC(C)=O)CC4CC(O)CCC4(C)C3CC(O)C12C (centres undefined)	none (no result: BAZ2B block, JMJD2A Tudor inh, HP1b binding inh, G9a inh)
COc1ccc(S(=O)(=O)N2CCOCC2)cc1NC(=O)c1cccc(-n2cccc2)c1	BAZ2B block inconclusive, JMJD2A Tudor inh inconclusive, G9a inh 28.2µM
CCc1nnc(NC(=O)CN2CCN(c3nc(-c4ccccc4)cs3)CC2)s1	BAZ2B block inconclusive, JMJD2A Tudor inh inconclusive, G9a inh 50µM
Cc1nc2ccccc2c(=O)n1C1CCCCCC1	none
Cc1ccc(-n2nc(C)c(NC(=O)CCl)c2C)cc1C	none
COc1ccc(Cl)cc1NC(=O)CSc1nnc(C2CC2)n1N	G9a inh 79µM
C=CCNC(=S)/C(=C(/[O-])c1ccc([N+](=O)[O-])cc1)[n+]1ccccc1	G9a inh 45µM
CN1c2ccccc2C(C)(C)C12C=Cc1cc(O)ccc1O2 (centres undefined)	BAZ2B block 45µM, GLS inh inconclusive, JMJD2A Tudor inh 45µM, HP1b binding inh inconclusive (no result: G9a inh)
O=C(Cn1c(=O)c(CNc2ccccc2)cc2cc3c(cc21)OCCO3)Nc1ccccc1Cl	BAZ2B block inconclusive, JMJD2A Tudor inh inconclusive, G9a inh inconclusive
O=CNc1c(Cl)cc2c(c1Cl)Cc1cc([N+](=O)[O-])ccc1-2	none (no result: BAZ2B block, G9a inh)
Cc1cc(C)n(C(C)CC(=O)Nc2ccc(Cl)cc2C)n1 (centres undefined)	none
CCN(CC)c1ccc(NC(=O)Cn2ncc3c(C)n(Cc4ccccc4F)c(C)c3c2=O)c(C)c1	G9a inh inconclusive
O=C(Nc1sc2c(c1C(=O)NCc1ccco1)CCCC2)c1cc(=O)c2ccccc2o1	none
COc1ccccc1N=Nc1[nH]c2ccc(C)cc2c1O	BAZ2B block 50µM, JMJD2A Tudor inh inconclusive, G9a inh 11µM
CN1CCN(CC(=O)N2c3ccc(S(=O)(=O)NCCNC(=O)OC(C)(C)C)cc3C(=O)Nc3cccnc32)CC1	JMJD2A Tudor inh 14.1µM, HP1b binding inh inconclusive (no result: BAZ2B block, G9a inh)
Cc1ccc(OCCn2c(C)nc3ccccc32)cc1	none
COc1cccc(-c2nn(C)c3sc(C(=O)NCc4ccc(C)o4)cc23)c1	BAZ2B block inconclusive, JMJD2A Tudor inh 50.1µM, G9a inh inconclusive
COc1cccc(-c2nn(C)c3sc(C(=O)NCc4ccc(OC)cc4OC)cc23)c1	G9a inh inconclusive (no result: BAZ2B block)
CC(=O)Nc1nonc1-c1nnc(SCC(=O)Nc2cc(C)ccc2C)n1-c1ccccc1	none
Cc1c(Br)cccc1NC(=O)C1(C)CCN1CCc1ccccc1 (centres undefined)	none (no result: BAZ2B block, JMJD2A Tudor inh, HP1b binding inh, G9a inh)
CC(C)N1CCc2c(sc(NC(=O)CCc3ccccc3)c2C(N)=O)C1	BAZ2B block inconclusive, G9a inh 44.7µM
CN(N)C(=S)Nc1ccc(F)cc1	G9a inh 50.1µM
Cc1ccccc1-c1n[nH]c(=S)n1/N=C/c1c(C)nn(-c2ccccc2)c1C	GLS inh inconclusive, JMJD2A Tudor inh inconclusive, G9a inh 1µM
CCOC(=O)Nc1ccc(=O)n(Cc2c(Cl)cccc2Cl)c1	G9a inh inconclusive (no result: GLS inh)
CCOC(=O)c1ccc(NS(=O)(=O)c2ccc(Br)s2)cc1	none
C=CCn1c(COc2cccc3cccnc23)nnc1SCC(=O)O	none
CC(=O)c1ccc(S(=O)(=O)N2CCN(C(=O)CSc3ccc(C)c(C)c3)CC2)cc1	none
CC(N=Cc1cc([N+](=O)[O-])ccc1O)c1ccccc1 (centres undefined)	none (no result: BAZ2B block)
CCc1ccc2c(c1)NC(=O)C2(C)Cc1ccc(C(F)(F)F)nc1 (centres undefined)	none (no result: BAZ2B block, JMJD2A Tudor inh, HP1b binding inh, G9a inh)
CCC(C(=O)N1CCN(c2cc(Cl)ccc2C)CC1)n1nc(C)c2sc3ccccc3c2c1=O (centres undefined)	none
CCN(CC)c1ccc(NC(=O)CNCc2ccccc2Cl)c(C)c1	BAZ2B block 18µM, JMJD2A Tudor inh 10µM, HP1b binding inh 25µM, G9a inh 35µM
Cc1onc(-c2c(Cl)cccc2Cl)c1C(=O)NNc1ccccc1	BAZ2B block inconclusive, GLS inh inconclusive, JMJD2A Tudor inh 79µM (no result: G9a inh)
CCN(CC)C(=O)C1=C(C)N(Cc2ccc(OC)cc2)C(=O)C(CC(=O)NC(c2ccccc2)c2ccccc2)C1 (centres undefined)	none (no result: BAZ2B block, JMJD2A Tudor inh, HP1b binding inh, G9a inh)
COc1ccc(/C=C(\NC(=O)/C=C/c2ccco2)C(=O)NCCc2nc3ccccc3[nH]2)cc1	BAZ2B block 50µM, JMJD2A Tudor inh inconclusive, HP1b binding inh inconclusive, G9a inh inconclusive
CCCS(=O)(=O)c1nc(S(=O)(=O)c2ccc(C)cc2)c(NCc2ccc3c(c2)OCO3)s1	G9a inh 39.8µM
COc1cccc2cc(C(=O)NCCN3CCOCC3)oc12	G9a inh 44.7µM
Cn1nc(C(=O)NCc2ccccn2)c2ccccc2c1=O	BAZ2B block inconclusive, JMJD2A Tudor inh 22µM
COc1cc2c(cc1OC)/C(=C/C(=O)c1ccccc1F)NCC2	BAZ2B block inconclusive, JMJD2A Tudor inh inconclusive, HP1b binding inh inconclusive, G9a inh 56µM
Cc1nn(CCCC(=O)N2CCc3ccccc3C2)c(=O)c2cc3sccc3n12	G9a inh 79µM
CN(Cc1ccccc1)c1nnc(NC(=O)Nc2cccc(Br)c2)s1	none
Cc1ccc(S(=O)(=O)NC(CC(=O)O)c2ccco2)cc1 (centres undefined)	G9a inh inconclusive
CCOC(=O)C1=C(CSc2nc(-c3ccccc3)ccc2C#N)OC(N)=C(C#N)C1c1ccc(OC)cc1 (centres undefined)	G9a inh 31.6µM
Cc1ccccc1/C=N\NC(=O)c1ccc(Cn2cccn2)o1	JMJD2A Tudor inh 56.2µM
Cc1[nH]c2ccccc2c1C(=O)C(=O)NC1CC(=O)N(c2ccc(F)cc2)C1 (centres undefined)	G9a inh 50µM
CN1CCC(=NNC(=O)C(=O)NC2CCCC2)CC1	BAZ2B block inconclusive, JMJD2A Tudor inh 40µM
NS(=O)(=O)c1ccc(N2CCCC2=O)c([N+](=O)[O-])c1	G9a inh inconclusive
NC(N)=N/N=C/c1ccc2cccc(OCc3ccccc3)c2n1	JMJD2A Tudor inh inconclusive
COc1cc(NCCC(=O)c2cccs2)c(OC)cc1Cl	BAZ2B block 40µM, JMJD2A Tudor inh 40µM, HP1b binding inh 56µM, G9a inh 7.9µM
CC1(C)CC(N2CCCC2)=CC(=[N+]2CCCCC2)C1	G9a inh inconclusive
Cc1ccc(NC(=S)NNC(=S)Nc2ccc(C)cc2)cc1	none (no result: BAZ2B block, G9a inh)
